RXFP1 antag – blocks the human relaxin receptor RXFP1 | hit rate 0.59% among 350,000 | Q9HBX9 | HEK293-RXFP1, relaxin-stimulated cAMP HTRF, 30 min; hits give low values | AID 1259400 | activity change, negative = inhibition, % at 57.5 µM;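 active = activity change of -60% or lower, but not beyond a set lower limit; inconclusive = change between -60% and -40%, or beyond the set limit; inactive = change above -40%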; note: % is set by controls: 0 for no effect and ±100 for the full control effect
gsp ag – gsp mutant agonism. gsp mutant cells, cAMP HTRF, 30 min. Potency, µM (titrated, usually from 76.9 µM), for the others: at the highest dose activation (cAMP increase), hits mostly activators. hit rate 0.13% among 340,000. AID 624287; active = well fitted activation curve with a large enough effect; inconclusive = small, poorly fitted or top-dose-only effect, or another doubt; inactive = no such curve, though single readings can be large or run the other way; cell line not stated here;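 note: phosphodiesterase inhibitor Ro 20-1724 added with compounds to block cAMP breakdown; potency is the fitted concentration of half-maximal effect; nearly all actives have a fitted effect of over 60% in size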
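Cells stably selected in G418 were plated at 2000/well, grown 16-24 hr, then given compounds in DMSO with the PDE inhibitor […] (300 uM solution added) for 30 min at 37C; cAMP was read by HTRF.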
ClpP mod – qHTS Assay for Activators of ClpP; ATP-dependent Clp protease proteolytic subunit (Bacillus subtilis (strain 168)), P80244; Potency, µM (top dose mostly 57.5 µM), inactives show at the top dose activity change, negative = active; hit rate 1.9% among 340,000; purified B. subtilis ClpP, FRET peptide cleavage, 20 min; active = well fitted falling curve with a large enough effect; inconclusive = small, poorly fitted or top-dose-only effect; inactive = no such curve, though single readings can be large or run the other way; note: potency is the fitted concentration of half-maximal effect; the source files actives as falling curves though it sought activators and does not explain the sign; nearly all actives have a fitted effect of over 65% in size
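FRET quenching reversal measured ClpP activation: 10 microg/mL B. subtilis ClpP at pH 8 with the FRET-FV decapeptide, read at 430 nm after 320 nm excitation. The 20-min minus 0-min signal was scaled between DMSO/no-enzyme wells and ADEP (5.8 microM final).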
pAkt inh – blocks phosphorylation of Akt. hit rate 0.32% among 360,000. Neuro2A IGF-stimulated pAkt S473 HTRF, 20 min; hits give low values. activity change, % for hits at 50 µM; in the data active = activity change below about -80%; inconclusive = mostly about -51% to -80%; note: % is set by controls: 0 for no effect and ±100 for the full control effect
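Neuro2A cells in DMEM with 0.5% FBS, overnight at 37 deg C, given compound at single 50 µM final, then IGF (6 nM final) for 20 min at 37 deg C. Lysed; phospho-Akt Ser473 by HTRF after 24 h, 665/615 ratio.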
RXFP1 agonist – activates the human relaxin receptor RXFP1. Q9HBX9. HEK293T-RXFP1 cAMP TR-FRET, 30 min; response scale: percent of porcine relaxin response, buffer zero. Potency, µM (doses to about 57.5 µM), inactives show top-dose activation, usual class: activators. hit rate 0.3% among 370,000; active = well fitted activation curve with a large enough effect; inconclusive = small, poorly fitted or top-dose-only effect; note: potency is the fitted concentration of half-maximal effect; % is set by controls: 0 for no effect and ±100 for the full control effect; nearly all actives have a fitted effect of over 60% in size
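HEK293 cells stably expressing RXFP1, treated 30 min at 37C with compounds plus PDE4 inhibitor Ro 20174; cAMP measured by HTRF TR-FRET. Normalized to buffer and 29 nM porcine relaxin; EC50 by Hill fit.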
gsp antag – antagonists of gsp mutant (McCune-Albright syndrome). gsp-mutant cells, cAMP HTRF, 30 min. Potency, µM (doses to about 76.9 µM), inactives show at the top dose activity change, negative = inhibition, actives largely listed as inhibitors. hit rate 0.4% among 340,000; calls by dose curve; cell line not stated here;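 note: intracellular cAMP measured with PDE inhibitor Ro 20-1724 present during compound exposure; potency is the fitted concentration of half-maximal effect; % is set by controls: 0 for no effect and ±100 for the full control effect; nearly all actives have a fitted effect of over 65% in size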
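G418-selected cells were plated in DMEM/10% FBS for 16-24 h at 37C, then treated with compounds plus the PDE inhibitor […] (300 uM solution added) for 30 min at 37C. Intracellular cAMP was measured by HTRF after 30 min lysis at room temperature.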
* marks the source's active call; other numbers are inactive results; i = inactive; ? = inconclusive; · = not tested or not shown; ! = repeats disagree; [ ] = dose if it differs, or a comment. In the library only some 2.7% were active in any assay of this set; here they are far more common.

SMILES	RXFP1 antag	gsp ag	ClpP mod	pAkt inh	RXFP1 agonist	gsp antag
COC(=O)c1cc(=O)nc2sc3cc(OC)ccc3n12	9	17%	3%	-114%*	5%	9%
CCCC[C@]12Cc3cc(C#N)ccc3C(O1)c1c(cc(C)n(Cc3ccccc3)c1=O)O2	·	·	·	·	3.2µM*	·
O=C(N/N=C/c1ccc(O)c(O)c1O)/C(=C/c1ccc([N+](=O)[O-])cc1)NC(=O)c1ccccc1	-71*	8%[15.4 µM]	1%	i	0%	-28%
CCN(C(=O)C(=O)c1c(C)[nH]c2ccccc12)c1ccccc1	·	·	1%	·	·	·
Cc1ccc(N(CC(=O)Nc2ccc(-c3nc4ccc(C)cc4s3)cc2)S(C)(=O)=O)cc1	-11	9%	11µM*	i	4%	-4%[15.4 µM]
CCCCCCCCCCn1c2c(c(=N)c3c1CCC3)CCC2	-69*	-4%[15.4 µM]	-1%	i	0%	7%
Cc1ccc(-n2ncc(C(=O)N3CCCCC3)c2C2CCN(C(=O)OC(C)(C)C)CC2)c(C)c1	-15	·	1%	·	7%	·
NC(=S)NN=Cc1nccc2c(C(F)(F)C(F)(F)C(F)(F)F)cccc12	12	-15%	0%	i	·	·
Cc1cccc(C)c1Nc1nnc(SCc2nc3ccccc3s2)s1	·	19%	14µM*	i	0%	1%
COc1ccc(C)cc1NC(=O)N1CCN(c2cc(-c3noc(C)n3)ccc2C)CC1	·	·	-5%	·	0%	·
CCN(CC)CCN1C(=O)c2ccccc2NC1c1ccc(Br)cc1 (stereo not given)	-20	1%[15.4 µM]	·	i	4%	5%
CN(C)c1ccc(/C=N/NC(=S)NCc2ccco2)cc1	0	-4%	25µM*	i	3%	-5%
C=CCc1cccc(C2Nc3ccccc3C(=O)N2O)c1O (stereo not given)	0	?	2%	i	1%	-5%
O=C(CCCCCn1c(=S)[nH]c2ccc(N3CCOCC3)cc2c1=O)NCc1ccc(Cl)cc1	-92*	-1%[15.4 µM]	0%	i	14%	10%
Cn1c(=O)c2ncn(CC(=O)Nc3ccc4c5c(cccc35)CC4)c2n(C)c1=O	-5	32µM*	1%	i	9%	-3%
CN(C)S(=O)(=O)c1cccc(NC(=S)N/N=C/c2cc(Br)ccc2O)c1	-84*	-4%[15.4 µM]	·	i	2%	50µM*
O=C(O)c1ccc(CSc2nnc(-c3ccc(Cl)cc3)o2)cc1	-11	2%[15.4 µM]	0%	i	-2%	-19%
C=CCNC(=O)N1CCCC(N2CCN(c3ccccc3OC)CC2)C1 (stereo not given)	2	5%[15.4 µM]	16µM*	i	1%	11%
Cc1cc(C)n(C(C)CC(=O)NCc2ccc(Cl)cc2)n1 (stereo not given)	-9	·	0%	·	1%	·
CCOC(=O)c1ccccc1NC(=O)CN1CCCN(Cc2cccc(Cl)c2)S1(=O)=O	-27	·	?	·	-1%	·
COc1ccc(N(C)S(=O)(=O)c2cccc(C(=O)Nc3ccc(-n4cnnn4)cc3)c2)cc1	-25	18%	-10%	i	2%	28µM*
COc1ccc(-c2cc(C(F)(F)F)nc(NC3CCCC3)n2)cc1OC	-33	-15%	35µM*	i	4%	3%
Cc1cccn2c(=O)c3cc(C(=O)NC4CCCC4)c(=N)n(C4CCCC4)c3nc12	-9	-7%	?	i	7%	-14%
CCN(CC)CC(O)Cn1c2ccccc2c2ccccc21 (stereo not given)	-16	-19%	-27%	i	0%	-2%
CC(=O)c1cccc(NC(=O)C(C)OC(=O)CN2C(=O)NC(C)(C)C2=O)c1 (stereo not given)	8	-5%	-4%	i	2%	6%
SMILES	RXFP1 antag	gsp ag	ClpP mod	pAkt inh	RXFP1 agonist	gsp antag
COc1cc(OC)cc(C(=O)NCCN2C(=O)S/C(=C\c3cccs3)C2=O)c1	0	-65%	1%	i	-3%	28µM*
O=C(COC(=O)c1nsc(Cl)c1Cl)NC1CCCCC1	-6	-18%	·	i	-1%	2%
O=C(c1ccc(S(=O)(=O)Nc2cccc(C(F)(F)F)c2)cc1)N1CCC1	21	10µM*	?	i	?	-6%
CCc1ccc(CNC(=O)c2cc3c(C)nc4ccccc4c3o2)cc1	-7	-26%	?	i	0%	-25%
CCCNC(=O)OC1CC2CC1[C@H]1CCCCN1C2=O (stereo not given in full)	·	·	1%	i	·	·
CCN(CC)C(=O)C1=C(C)N(Cc2ccc(C(C)(C)C)cc2)C(=O)C(CC(=O)NCc2ccco2)C1 (stereo not given)	17	?	0%	i	·	·
CNC(=S)N(Cc1cccs1)Cc1cc2cc(OC)c(OC)cc2[nH]c1=O	8	?	25µM*	i	3%	1%
CCOc1ccc(NC(=O)NCCCN2CCN(c3ccc(F)cc3)CC2)cc1	·	·	-2%	·	-3%	·
CCCn1c(=S)[nH]c2ccccc2c1=O	-14	3%	·	i	6%	5%
CC(c1nnnn1C(C)(C)C)N(Cc1cccnc1)Cc1ccccc1Cl (stereo not given)	3	-27%	0%	i	0%	40µM*
Cc1cc(C)nc(SCc2ccc(C(=O)N/N=C/c3ccncc3)cc2)n1	-35	31%	·	i	0%	-1%
Cc1ccc(NC(=O)CS(=O)CC(=O)NC(C)CCc2ccco2)cc1Cl (stereo not given)	-10	-25%	28µM*	i	0%	0%
CCOc1ccc(NC(=O)CSc2ccc3nnc(-c4cccnc4)n3n2)cc1	11	?	-1%	i	25µM*	15%
O=C(NCc1ccccc1F)c1ccc(S(=O)(=O)Nc2cccc(C(F)(F)F)c2)cc1	13	-7%	-2%	i	-1%	4%
Nc1ncnc2c1ncn2C1C=C(CO)C(O)C1O (stereo not given)	-2	-10%	-2%	i	·	5%
CN(Cc1ccccc1F)c1nc(-c2cccs2)nc2ccccc12	-28	19%[15.4 µM]	·	i	2%	11µM*
Cc1ccc(C)c(N/C(N)=N/c2nc(C)cc(C)n2)c1	0	-14%	32µM*	i	-2%	15%
Cc1cc(C=O)cc(C)c1[N+](=O)[O-]	·	·	1%	·	·	·
CC1(C)Cc2ccccc2C(NNC(=O)c2cccnc2)=N1	-19	-24%	18µM*	i	0%	3%
Cc1cccc(-c2nc3cc(NC(=O)C4CCCO4)ccc3o2)c1 (stereo not given)	-9	?	?	i	0%	-8%
C[N+]1(CC(=O)c2ccc(Oc3ccccc3)cc2)CCOCC1	·	·	1%	·	·	·
COc1ccc(-c2csc(N(CCCN(C)C)C(=O)c3ccccc3C)n2)cc1	-62*	10%	·	i	0%	32%
O=C(CC(=O)c1ccccc1O)c1ccc(F)cc1	-35	?	2%	i	4%	40µM*

Assay outcomes: PubChem BioAssay, National Center for Advancing Translational Sciences (NCATS)
